Screening data (PubChem)
Shown are actives, neighbours in structure and some others; about 2.8% of the full set was active somewhere.
CF NFkB inh – inhibitors of PAF-induced NF-kB signaling, primary screen, cell-based, GFP fluorescence, uHTS | KKLEB NF-kB-GFP reporter, GFP fluorescence overnight | inhibition, % at 5 µM | actives 0.86% (n = 360,000) | AID 588850, 2011;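 active = at least 50% inhibition at 5 µM, scaled per plate between neutral and stimulator controls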;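 also: PAF is a Pseudomonas aeruginosa culture filtrate used as stimulus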
KKLEB cytotox – cytotoxicity in KKLEB CF airway cells, primary screen, cytotoxicity control for CF NF-kB inhibitor project, cell-based, uHTS, fluorescence assay plates; activity change (cytotoxicity), % at 5 µM; actives 0.36% (n = 360,000); AID 602141, 2011; KKLEB CF airway cells viability, ATPlite luminescence, overnight; hits give low values; cells stimulated with P. aeruginosa culture filtrate;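 active = corrected activity change at or below -50% at 5 µM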
Peg3 promoter – Peg3 promoter-driven luciferase inhibitors, primary screen, cell-based, HeLa, luciferase luminescence; AID 588405, 2011; actives 1.7% (n = 360,000); HeLa PEG-Prom luciferase reporter, overnight; inhibition, % at 20 µM;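 active = inhibition of at least 50% at 20 µM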
HIF-2a inh – HIF-2a reporter inhibitors, primary screen, luminescence, 786-0 RCC cells; actives 0.72% (n = 360,000); 786-0 RCC cells HIF-2a reporter, luciferase luminescence, overnight; inhibition, % at 18.8 µM;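 active = inhibition of the luminescence signal of 40% or more relative to plate controls, in a single-dose primary screen at 18.75 µM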
B2AR ag – beta2AR agonists driving receptor internalization, primary screen, cell-based, FAP fluorogen, flow cytometry; Am2.2-beta2AR cells; actives 0.43% (n = 340,000); response, % (test concentration not listed); AID 504454, 2011; Beta-2 adrenergic receptor (Homo sapiens), P07550;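 active = response above a set limit, near 3 SD of response in nonfluorescent compounds, cut at about 42% in these data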
Target sequence (P07550 whole entry, looked up): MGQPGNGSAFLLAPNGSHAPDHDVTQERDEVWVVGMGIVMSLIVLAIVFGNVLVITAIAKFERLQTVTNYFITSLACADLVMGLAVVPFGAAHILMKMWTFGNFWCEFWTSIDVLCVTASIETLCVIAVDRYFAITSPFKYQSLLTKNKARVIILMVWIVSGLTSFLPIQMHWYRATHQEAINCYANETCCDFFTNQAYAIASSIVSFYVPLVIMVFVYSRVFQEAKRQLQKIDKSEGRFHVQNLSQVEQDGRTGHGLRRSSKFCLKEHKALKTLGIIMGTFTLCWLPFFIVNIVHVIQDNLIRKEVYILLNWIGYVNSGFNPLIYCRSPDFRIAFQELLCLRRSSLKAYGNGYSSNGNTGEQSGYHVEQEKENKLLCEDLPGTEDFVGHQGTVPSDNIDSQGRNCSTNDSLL
TRPM1 prom inh – inhibitors of MITF-dependent TRPM1 promoter reporter, primary screen, cell-based, SK-MEL-5, single point, luciferase. inhibition, % at 12.5 µM. actives 0.83% (n = 330,000). AID 488899, 2010. SK-MEL-5 TRPM1 promoter luciferase, 24 h;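 active = mean inhibition across replicates of 60% or more, whatever share of single replicates reaches that level; inconclusive = some that reach 60%, reason not given; inactive = mean inhibition across replicates below 60%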
Numbers stand for hits; . = inactive; ? = inconclusive; / = no result shown.

SMILES	CF NFkB inh	KKLEB cytotox	Peg3 promoter	HIF-2a inh	B2AR ag	TRPM1 prom inh
COc1ccc(C2CC(c3ccccc3)=NN2C(=O)COC(=O)c2cccc(O)c2)cc1 (stereo unspecified)	.	.	.	.	.	.
CCCCNC(=O)C1(C)CCCCN1C(=O)c1cncc(Br)c1 (stereo unspecified)	.	.	.	.	/	/
CCOC(=O)c1c(C)oc2c1C(=O)c1ccccc1C2=O	76	.	.	.	.	97
NC(=O)c1cccc(-c2coc3c(C(=O)NCc4ccccc4)cccc23)c1	.	.	.	.	/	/
Cc1ccc(N/C=C/C(=O)c2cccs2)cc1	.	-54	.	.	.	.
CCOC(=O)[C@]12CCCC=C1N(Cc1ccc3c(c1)OCO3)C(=O)[C@H](CC(=O)NCCCCc1ccccc1)C2	/	/	/	.	/	/
O=C(c1nn2c(C(F)(F)F)cc(-c3ccco3)nc2c1Br)N1CCCc2ccccc21	.	.	60.4	.	.	.
Cc1ccc([C@H]2C[C@H](O)[C@@H](n3cc(COC(=O)c4ccccc4)nn3)CN2Cc2cccs2)cc1	.	.	.	.	/	/
CCc1ccc(S(=O)(=O)/N=C2/C=C(Sc3ncn[nH]3)C(=O)c3ccccc32)cc1	81	.	102	89	55	70
COC(=O)N1CCCCC1c1cc(C(=O)NCc2ccccc2)no1 (stereo unspecified)	.	.	.	.	/	/
CC(C)c1cccc(-c2csc(C(C)(O)c3ccc(F)c(F)c3)n2)c1 (stereo unspecified)	.	.	.	.	/	/
CC1CCc2c(sc3ncnc(NCCN4CCOCC4)c23)C1 (stereo unspecified)	.	.	.	.	.	.
COc1ccc(CCNC(=O)c2ccc(-c3cccc([N+](=O)[O-])c3)o2)cc1OC	.	.	.	.	.	.
O=C(CN1c2cccc3cccc(c23)S1(=O)=O)NCc1ccccc1Cl	.	.	.	.	/	/
O=C(C[C@H]1C=C[C@H](NC(=O)c2ccccn2)[C@@H](CO)O1)NCc1cc(F)cc(F)c1	/	/	/	.	/	/
CCN(CC)CCNC(=O)c1ccc(NC(=O)c2ccc(Cl)c(S(=O)(=O)N3CCCCCC3)c2)cc1	.	.	88	.	.	.
COc1ccc(CN2C(=O)C(CC(=O)NC(c3ccccc3)c3ccccc3)CC(C(=O)N(C)C)=C2C)cc1 (stereo unspecified)	.	.	.	.	/	/
CC(OC(=O)c1ccc(Cl)c([N+](=O)[O-])c1)C(=O)N1CCN(Cc2ccccc2)CC1 (stereo unspecified)	.	.	78	.	.	.
Cc1ccc2[nH]c3c(c2c1)CCCC3NCCO (stereo unspecified)	.	.	51.6	.	.	.
O=C(Nc1nnc(-c2ccc(F)cc2)s1)Nc1ccccc1F	.	.	.	.	.	/
Cc1cccc(C(=O)OCC(=O)NCc2cccs2)c1	.	.	.	.	.	.
Cc1ccc(-c2cc(C(F)F)n3ncc(C(=O)Nc4c(C)nn(Cc5c(Cl)cccc5Cl)c4C)c3n2)cc1	77	-65	.	.	.	.
O=C(Nc1ncn[nH]1)c1ccc(Cl)c(Cl)c1	.	.	.	.	.	.
C[N+]1(C)CC[C@H](OC(=O)[C@@](O)(c2ccccc2)C2CCCC2)C1	.	-66.8	.	.	.	.
CCCn1c(NC(=O)c2cccc(S(=O)(=O)N3CCCC3)c2)nc2ccccc21	73.7	.	97.4	.	.	.
SMILES	CF NFkB inh	KKLEB cytotox	Peg3 promoter	HIF-2a inh	B2AR ag	TRPM1 prom inh
COc1ccc(N2CCN(c3nc(NCCc4ccc(OC)c(OC)c4)nc(OC)n3)CC2)cc1	.	.	67	.	.	.
Cc1cc(C)c(S(=O)(=O)/N=C2\C=C(NS(=O)(=O)c3ccccc3)C(=O)c3ccccc32)c(C)c1	51	.	.	.	.	.
Nc1nc2n[nH]nc2c(=O)[nH]1	.	.	.	.	.	65
CN1CCN(C2Cc3cc(Cl)ccc3Sc3cc(F)ccc32)CC1 (stereo unspecified)	.	.	91	.	.	.
CCOc1cc(N2CCOCC2)c(OCC)cc1NC(=O)c1cc(-c2ccco2)nc2ccccc12	98.8	.	.	.	.	.
CCCCCCCCN1C(=O)[C@H](CC(=O)NCC23CC4CC(CC(C4)C2)C3)C[C@@]2(C(=O)OCC)CCCC=C12	/	/	/	.	/	/
C#CCOCCOCCOCCNc1nc(N2CCN(C(=O)CCCCCCCCCCNC(=O)Cn3cc(C[C@@H](C)O)nn3)CC2)nc(N2CCN(C(=O)CCCCCCCCCCNC(=O)[C@@H]([C@H](C)O)n3cc(C)nn3)CC2)n1	.	.	.	.	.	.
CC(C)COc1cccc(-c2cc(C(=O)N/N=C/c3ccncc3)c3ccccc3n2)c1	.	.	.	.	50.7	.
Fc1ccccc1COc1ccc(Br)cc1CNCc1ccncc1	.	.	55.6	.	.	.
COc1cc([C@@H]2c3cc4c(cc3[C@H](O)[C@H]3COC(=O)[C@H]23)OCO4)cc(OC)c1OC	51	.	.	.	.	61
COc1cccc(-n2nnnc2SCC(=O)Nc2ccccc2OC)c1	.	.	.	.	.	.
C#CCOCCOCCOCCNc1nc(N2CCOCC2)nc(N2CCN(C(=O)CCCCCCCCCCNC(=O)[C@H]([C@@H](C)CC)n3cc(CCCCN=C(N)N)nn3)CC2)n1	.	.	.	.	.	.
Cc1cccc(C(=O)N2CCC(C)(C(=O)NS(=O)(=O)C3CC3)C2)c1C (stereo unspecified)	.	.	.	.	/	/
CCn1c(=O)c(C(=O)Nc2nc3ccccc3[nH]2)c(O)c2ccccc21	88.8	-90.3	.	.	.	.
COc1ccc(CNC(=O)C(c2ccco2)N(Cc2cccs2)C(=O)Cc2cccs2)cc1 (stereo unspecified)	.	.	.	.	.	.
CC(C)C[C@H](N)c1nnc(S(=O)(=O)Cc2cccc(F)c2)o1	.	.	66.8	.	.	.
C#CCOCCOCCOCCNc1nc(N2CCN(C(=O)CCCCCCCCCCNC(=O)Cn3cc(C[C@@H](C)O)nn3)CC2)nc(N2CCN(C(=O)CCCCCCCCCCNC(=O)[C@@H]([C@H](C)CC)n3cc(CCCCCN)nn3)CC2)n1	.	.	101	.	95	99
COc1ccc(S(=O)(=O)NC(=O)C2(C)CCN2C(=O)Cc2cc(C)cc(C)c2)cc1 (stereo unspecified)	.	.	.	.	/	/
O=C(C#Cc1cccc([N+](=O)[O-])c1)c1ccccc1	97.1	-63.5	107.5	.	87.9	82.2
O=C(Nc1ccc(-c2nc3ccccc3[nH]2)cc1)c1ccc2c(c1)OCO2	.	.	64	.	.	.
N/C(=N\OC(=O)c1ccc(Cl)c([N+](=O)[O-])c1)c1ccccc1	.	.	75	.	.	.
CCCCC(=O)O[C@]1(C(=O)CO)CC[C@H]2[C@@H]3CCC4=CC(=O)CC[C@]4(C)[C@H]3[C@@H](O)C[C@@]21C	57.4	.	.	.	.	.
